A number with no mark means an inactive call. Calls of active or inactive are those of the source.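 Rule for the calls, unless noted: active = efflux inhibition above 0.42, the validation set average plus 4 SD; inconclusive = no clear call, values can overlap the other calls; inactive = the rest.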

Our source for the binding (% of control) and efflux inhibition (fraction of control) values is PubChem BioAssay.

One experiment has as its system anti-desmoglein-3 scFv antibody binding to human DSG3. Put plainly: inhibitors of anti-DSG3 scFv binding to DSG3, pilot screen, biochemical, validation compound set, bead-based, flow cytometry (AID 588368;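 active = binding below the plate cutoff, the plate median minus 3 SD, with a reading above zero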;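 note: signal is the median channel fluorescence of bead-bound GFP antibody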). The following applies: Protein G beads, DSG3-Fc, scFv-GFP binding, at 10 µM, stronger effect = lower value. A general note: In flow cytometry, cells or beads pass a laser one at a time.
For the compound `CCC(C)NCCOc1ccc(C(C)(C)c2ccccc2)cc1` (stereo not given), the binding (% of control) was 106%.

As for `O=C(NCc1ccc(N2CCCC2=O)cc1)c1ccc(F)cc1`, the binding (% of control) was 107%.

On to `CC1(C)O[C@@H]2C[C@H]3[C@@H]4C[C@H](F)C5=CC(=O)CC[C@]5(C)[C@H]4[C@@H](O)C[C@]3(C)[C@]2(C(=O)CO)O1`, for which the binding (% of control) is 106%.

With `N/C(=N\OC(=O)CCCOc1ccc(Cl)cc1Cl)c1ccncc1`, the binding (% of control) is 102%.

For the compound `COCCCN1C(=O)/C(=C\c2cccs2)C(C(=O)OC)=C1C`, the binding (% of control) was 102%.

With `Cc1ccc2nc(C)c3c(c2c1)OC(C(C)(Cl)Br)C3` (stereo not given), the binding (% of control) was 98.4%.

Turning to `CC12COC3(C(=O)Nc4ccc(F)cc4)CC1CCC32C` (stereo not given), the binding (% of control) was 102%.

With `Cc1ccnc(NS(=O)(=O)c2ccc(N)cc2)n1`, the binding (% of control) was 94%.

On to `CC1(C)CC(=O)c2cnc(NC(=O)C3CCCC3)nc2C1`, for which the binding (% of control) is 96.1%.

As for `COc1ccc(CCN2CNc3c(c(=O)n(C)c(=O)n3C)C2)cc1OC`, the binding (% of control) is 99.7%.

For `O=C(O)CCCc1ccccc1`, the binding (% of control) was 96.1%.

Take `CCCNCC(O)COc1ccccc1C(=O)CCc1ccccc1` (stereo not given): the binding (% of control) is 100%.

In the case of `COc1ccc(C(=O)O)cc1F`, the binding (% of control) is 102%.

Consider `COc1cc(C)nc(-n2nc(C)cc2OC)n1`, for which the binding (% of control) was 95.9%.

Take `CCCCCCC(=O)N(O)C1CC(=O)N(Cc2ccccc2)C1=O` (stereo not given): the binding (% of control) is 100%.

Turning to `CC(=O)N1CCN(c2ccc(NC(=O)/C=C/c3ccccc3)cc2)CC1`, the binding (% of control) is 107%.

For `Cc1ccc(Nc2ncccc2C(=O)O)cc1C`, the binding (% of control) was 105%.

Turning to `CCCCCCCC(=O)OCC(O)CO` (stereo not given), the binding (% of control) is 98.7%.

On to `CSCCC(NC(C)=O)C(=O)Oc1ccc2c3c(c(=O)oc2c1)CCCC3` (stereo not given), for which the binding (% of control) was 93.2%.

For the compound `CC(C)CN1CCN(Cc2ccc(C#CC(C)(C)O)cc2)CC1CCO` (stereo not given), the binding (% of control) was 98.3%.

Regarding `Cc1nc(C2CC(=O)OC23CCCCC3)cs1` (stereo not given), the binding (% of control) was 98.7%.

As to `CO[C@H]1C=CO[C@@]2(C)Oc3c(C)c(O)c4c(O)c(c(C=NN5CCN(C)CC5)c(O)c4c3C2=O)NC(=O)C(C)=CC=C[C@H](C)[C@H](O)[C@@H](C)[C@@H](O)[C@@H](C)[C@H](OC(C)=O)[C@@H]1C`, the binding (% of control) was 99.2%.

Turning to `COc1cccc(-n2cc(CNCc3c(C(=O)N(C)C)nc4ccc(Cl)cn34)cn2)c1`, the binding (% of control) is 98%.

In the case of `S=C(c1ccc2c(c1)OCO2)N1CCCCC1`, the binding (% of control) is 99.8%.

In the case of `CC(C)Oc1ccc2c(=O)c(-c3ccccc3)coc2c1`, the binding (% of control) is 101%.

Turning to `CCn1cc(CN2N=C(C)CC2c2ccccc2)c(C)n1` (stereo not given), the binding (% of control) was 103%.

For the compound `CCCCOc1ccc(C(=O)CCN2CCCCC2)cc1`, the binding (% of control) was 104%.

With `NCCCC(N)(C(=O)O)C(F)F` (stereo not given), the binding (% of control) was 97.7%.

Regarding `C[N+](C)(C)CCOP(=O)([O-])OC[C@H](O)CO`, the binding (% of control) is 102%.

As to `O=C(O)C1CCN(C(=O)COc2ccc3c4c(c(=O)oc3c2)CCC4)CC1`, the binding (% of control) is 109%.

For the compound `COc1ccc(OC)c(S(=O)(=O)N2CCCc3ccccc32)c1`, the binding (% of control) is 105%.

On to `COc1ccc2[nH]c(=O)c3c(c2c1)OC(C)(C)C=C3`, for which the binding (% of control) was 101%.

With `CCN1CCN(C(=S)c2ccc(OC)cc2)CC1`, the binding (% of control) is 101%.

For `C=CCOc1ccc(C(=O)CC)cc1OC`, the binding (% of control) is 106%.

As for `CCc1cccc2c3c([nH]c12)C(CC)(CC(=O)O)OCC3` (stereo not given), the binding (% of control) was 86.9%.

As for `COc1ccc(OC(C)C(=O)Nc2ccccc2F)cc1` (stereo not given), the binding (% of control) was 104%.

As for `CCCC(=O)Nc1ccccc1NC(C)=O`, the binding (% of control) was 95.1%.

In the case of `O=C(O)CCCCCCNC(=O)c1cncc(O)c1`, the binding (% of control) is 97.3%.

Regarding `COc1ccc(Br)cc1C(=O)Nc1ccc(C(=O)O)cc1`, the binding (% of control) was 96.3%.

With `CC[N+]1(CC)CC2=Cc3ccccc3CC2C1` (stereo not given), the binding (% of control) was 99%.

Tested on in the next experiment: not listed separately
The experiment can be described thus: inhibitors of fungal efflux pumps CDR1, CDR2, MDR1, pilot screen, validation compound set, multiplex, phenotypic (AID 588506).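 Note: Nile Red retained in cells so higher fluorescence means more efflux inhibition; 0 = negative control wells and 1 = enniatin B 25 µM full block.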 The following applies: S. cerevisiae pump-expressing triplex, Nile Red efflux flow cytometry; at 10 µM; stronger effect = higher value; the pumps come from Candida albicans.
In the case of `CCC(C)NCCOc1ccc(C(C)(C)c2ccccc2)cc1` (stereo not given), the efflux inhibition (fraction of control) is -0.01.

In the case of `O=C(NCc1ccc(N2CCCC2=O)cc1)c1ccc(F)cc1`, the efflux inhibition (fraction of control) was -0.04.

`CC1(C)O[C@@H]2C[C@H]3[C@@H]4C[C@H](F)C5=CC(=O)CC[C@]5(C)[C@H]4[C@@H](O)C[C@]3(C)[C@]2(C(=O)CO)O1`: the efflux inhibition (fraction of control) was 0.25.

Consider `N/C(=N\OC(=O)CCCOc1ccc(Cl)cc1Cl)c1ccncc1`, for which the efflux inhibition (fraction of control) was -0.005.

On to `COCCCN1C(=O)/C(=C\c2cccs2)C(C(=O)OC)=C1C`, for which the efflux inhibition (fraction of control) is -0.06.

With `Cc1ccc2nc(C)c3c(c2c1)OC(C(C)(Cl)Br)C3` (stereo not given), the efflux inhibition (fraction of control) is 0.08.

As to `CC12COC3(C(=O)Nc4ccc(F)cc4)CC1CCC32C` (stereo not given), the efflux inhibition (fraction of control) was 0.3.

With `Cc1ccnc(NS(=O)(=O)c2ccc(N)cc2)n1`, the efflux inhibition (fraction of control) is -0.3.

`CC1(C)CC(=O)c2cnc(NC(=O)C3CCCC3)nc2C1`: the efflux inhibition (fraction of control) is 0.36.

Turning to `COc1ccc(CCN2CNc3c(c(=O)n(C)c(=O)n3C)C2)cc1OC`, the efflux inhibition (fraction of control) is 0.04.

With `O=C(O)CCCc1ccccc1`, the efflux inhibition (fraction of control) is 0.02.

For the compound `CCCNCC(O)COc1ccccc1C(=O)CCc1ccccc1` (stereo not given), the efflux inhibition (fraction of control) is 0.11.

`COc1ccc(C(=O)O)cc1F`: the efflux inhibition (fraction of control) is -0.09.

`COc1cc(C)nc(-n2nc(C)cc2OC)n1`: the efflux inhibition (fraction of control) was 0.02.

In the case of `CCCCCCC(=O)N(O)C1CC(=O)N(Cc2ccccc2)C1=O` (stereo not given), the efflux inhibition (fraction of control) was -0.01.

On to `CC(=O)N1CCN(c2ccc(NC(=O)/C=C/c3ccccc3)cc2)CC1`, for which the efflux inhibition (fraction of control) was 0.39.

Regarding `Cc1ccc(Nc2ncccc2C(=O)O)cc1C`, the efflux inhibition (fraction of control) was -0.31.

`CCCCCCCC(=O)OCC(O)CO` (stereo not given): the efflux inhibition (fraction of control) is 0.02.

In the case of `CSCCC(NC(C)=O)C(=O)Oc1ccc2c3c(c(=O)oc2c1)CCCC3` (stereo not given), the efflux inhibition (fraction of control) is -0.01.

Turning to `CC(C)CN1CCN(Cc2ccc(C#CC(C)(C)O)cc2)CC1CCO` (stereo not given), the efflux inhibition (fraction of control) was 0.34.

Regarding `Cc1nc(C2CC(=O)OC23CCCCC3)cs1` (stereo not given), the efflux inhibition (fraction of control) is -0.24.

On to `CO[C@H]1C=CO[C@@]2(C)Oc3c(C)c(O)c4c(O)c(c(C=NN5CCN(C)CC5)c(O)c4c3C2=O)NC(=O)C(C)=CC=C[C@H](C)[C@H](O)[C@@H](C)[C@@H](O)[C@@H](C)[C@H](OC(C)=O)[C@@H]1C`, for which the efflux inhibition (fraction of control) was 0.01.

In the case of `COc1cccc(-n2cc(CNCc3c(C(=O)N(C)C)nc4ccc(Cl)cn34)cn2)c1`, the efflux inhibition (fraction of control) is -0.26.

For `S=C(c1ccc2c(c1)OCO2)N1CCCCC1`, the efflux inhibition (fraction of control) was 0.19.

In the case of `CC(C)Oc1ccc2c(=O)c(-c3ccccc3)coc2c1`, the efflux inhibition (fraction of control) was -0.53.

On to `CCn1cc(CN2N=C(C)CC2c2ccccc2)c(C)n1` (stereo not given), for which the efflux inhibition (fraction of control) was -0.28.

Consider `CCCCOc1ccc(C(=O)CCN2CCCCC2)cc1`, for which the efflux inhibition (fraction of control) is 0.11.

For the compound `NCCCC(N)(C(=O)O)C(F)F` (stereo not given), the efflux inhibition (fraction of control) is -0.135.

Consider `C[N+](C)(C)CCOP(=O)([O-])OC[C@H](O)CO`, for which the efflux inhibition (fraction of control) was 0.25.

With `O=C(O)C1CCN(C(=O)COc2ccc3c4c(c(=O)oc3c2)CCC4)CC1`, the efflux inhibition (fraction of control) was 0.

For the compound `COc1ccc(OC)c(S(=O)(=O)N2CCCc3ccccc32)c1`, the efflux inhibition (fraction of control) was 0.18.

Consider `COc1ccc2[nH]c(=O)c3c(c2c1)OC(C)(C)C=C3`, for which the efflux inhibition (fraction of control) was 0.08.

As for `CCN1CCN(C(=S)c2ccc(OC)cc2)CC1`, the efflux inhibition (fraction of control) was -0.21.

Regarding `C=CCOc1ccc(C(=O)CC)cc1OC`, the efflux inhibition (fraction of control) is 0.03.

`CCc1cccc2c3c([nH]c12)C(CC)(CC(=O)O)OCC3` (stereo not given): the efflux inhibition (fraction of control) was -0.26.

As to `COc1ccc(OC(C)C(=O)Nc2ccccc2F)cc1` (stereo not given), the efflux inhibition (fraction of control) is -0.15.

`CCCC(=O)Nc1ccccc1NC(C)=O`: the efflux inhibition (fraction of control) was 1.13 (active).

With `O=C(O)CCCCCCNC(=O)c1cncc(O)c1`, the efflux inhibition (fraction of control) was 0.

Take `COc1ccc(Br)cc1C(=O)Nc1ccc(C(=O)O)cc1`: the efflux inhibition (fraction of control) is -0.04.

For `CC[N+]1(CC)CC2=Cc3ccccc3CC2C1` (stereo not given), the efflux inhibition (fraction of control) is 0.3.
